Test [1] can be described thus: E. coli DRC41 culture turbidity changes, primary screen, E. coli filamentation inducer project, strain DRC41, OD650, 48 h (AID 1152).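 Also: E. coli MC1000 strain DRC41 lacking acrAB efflux pump and sulA.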 The conditions noted are these: E. coli DRC41 (acrAB sulA), higher = more signal, called active from +8 up or from −8 down.
The nature of test [2]: small-molecule binders of probe aLefty1, primary screen, biochemical, small-molecule microarray, 635/667 nm fluorescence (AID 1153).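 Also: score merges spot fluorescence with signal-to-noise ratio from the scanned slide images.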 The conditions noted are these: higher = more signal.
Test [3] in a line: PSAC antagonists in infected red cells, primary screen, cell-based, P. falciparum Indochina, OD700, 1 h (AID 1154). The conditions noted are these: P. falciparum Indochina infected RBC osmotic lysis, higher = more signal, called active from +8 up or from −8 down.
Test [4] in a line: PSAC antagonists in infected red cells, primary screen, cell-based, P. falciparum Indochina, OD700, 2 h (AID 1155).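 Also: lysis reports solute entry through the parasite surface anion channel PSAC; channel blockers reduce lysis of infected cells.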 The conditions noted are these: P. falciparum Indochina infected erythrocytes, osmotic lysis OD700; higher = more signal, called active from +8 up or from −8 down.
The nature of test [5]: osmotic lysis modulators in infected erythrocytes, primary screen, PSAC antagonist project, cell-based, P. falciparum Indochina, OD700, 3 h (AID 1156). The conditions noted are these: higher = more signal, called active from +8 up or from −8 down.
The nature of test [6]: PSAC antagonists in infected red cells, primary screen, cell-based, P. falciparum Indochina, OD700, 18 h (AID 1157). The conditions noted are these: P. falciparum Indochina infected erythrocytes, osmotic lysis OD700, 18 h; higher = more signal, called active from +8 up or from −8 down.
Test [7] can be described thus: modulators of S6 phosphorylation in cells, primary screen, cell-based, A549, cytoblot, luminescence, serum-stimulated (AID 1158).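 Also: serum-stimulated A549 lung adenocarcinoma cells; signal is phosphorylated S6 detected by cytoblot immunostaining with HRP secondary.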 The conditions noted are these: A549 phospho-S6 cytoblot, 5 h, higher = more signal.
The target of test [8] is NADPH oxidase 2 (Homo sapiens) (UniProt P04839). The experiment in a line: NOX2-dependent H2O2 signal modulators, primary screen, NOX inhibitor project, cell-based, HEK293-NOX2, PMA-stimulated, Amplex Red fluorescence (AID 1159). Also: test concentration not given here. The conditions noted are these: 45 min, higher = more signal, called active from +8 up or from −8 down.
NADPH oxidase 2 (Homo sapiens), sequence (P04839 whole entry, looked up): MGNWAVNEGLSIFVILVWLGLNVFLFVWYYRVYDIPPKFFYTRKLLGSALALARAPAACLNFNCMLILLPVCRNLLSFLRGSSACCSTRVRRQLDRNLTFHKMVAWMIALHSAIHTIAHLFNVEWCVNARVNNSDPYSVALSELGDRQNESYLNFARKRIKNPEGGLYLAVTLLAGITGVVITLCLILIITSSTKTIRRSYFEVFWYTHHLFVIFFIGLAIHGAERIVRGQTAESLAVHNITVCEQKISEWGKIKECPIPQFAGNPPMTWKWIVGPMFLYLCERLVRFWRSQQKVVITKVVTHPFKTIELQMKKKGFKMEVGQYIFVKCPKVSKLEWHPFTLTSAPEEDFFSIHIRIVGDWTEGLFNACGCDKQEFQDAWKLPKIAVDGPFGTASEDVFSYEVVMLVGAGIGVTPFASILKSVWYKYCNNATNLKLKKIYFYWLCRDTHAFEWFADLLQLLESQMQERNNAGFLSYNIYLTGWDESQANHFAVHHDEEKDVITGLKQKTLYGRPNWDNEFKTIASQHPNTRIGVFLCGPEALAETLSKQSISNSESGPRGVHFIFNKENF
The target of test [9] is NADPH oxidase 4 (Homo sapiens) (UniProt Q9NPH5). The experiment in a line: NOX4-dependent H2O2 signal modulators, primary screen, NOX inhibitor project, cell-based, HEK293-NOX4, tetracycline-induced, Amplex Red fluorescence (AID 1160). The conditions noted are these: 45 min, higher = more signal, called active from +8 up or from −8 down.
NADPH oxidase 4 (Homo sapiens), sequence (Q9NPH5 whole entry, looked up): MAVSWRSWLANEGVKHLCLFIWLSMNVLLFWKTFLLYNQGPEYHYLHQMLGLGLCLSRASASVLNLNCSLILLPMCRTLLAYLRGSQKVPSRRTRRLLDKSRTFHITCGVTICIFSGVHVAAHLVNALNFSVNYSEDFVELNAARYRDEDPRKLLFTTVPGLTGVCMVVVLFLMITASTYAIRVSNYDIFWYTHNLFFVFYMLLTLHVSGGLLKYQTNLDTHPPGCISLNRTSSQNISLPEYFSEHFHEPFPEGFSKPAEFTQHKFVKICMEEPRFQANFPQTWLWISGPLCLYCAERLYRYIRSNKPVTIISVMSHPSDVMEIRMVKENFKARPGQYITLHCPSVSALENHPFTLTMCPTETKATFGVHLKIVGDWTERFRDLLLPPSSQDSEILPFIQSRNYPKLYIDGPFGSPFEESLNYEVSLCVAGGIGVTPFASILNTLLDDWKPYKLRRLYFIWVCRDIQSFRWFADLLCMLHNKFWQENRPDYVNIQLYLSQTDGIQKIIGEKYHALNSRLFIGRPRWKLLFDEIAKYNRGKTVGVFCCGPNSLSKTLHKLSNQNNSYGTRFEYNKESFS
Test [10] concerns the target NADPH oxidase 5 (Homo sapiens) (UniProt Q96PH1). The experiment in a line: NOX5-dependent H2O2 signal modulators, primary screen, NOX inhibitor project, cell-based, HEK293-NOX5, Amplex Red fluorescence (AID 1161). The conditions noted are these: HEK293-NOX5, ionomycin, 45 min, higher = more signal.

Active and inactive are the calls of the source.

NADPH oxidase 5 (Homo sapiens), sequence (Q96PH1 whole entry, looked up): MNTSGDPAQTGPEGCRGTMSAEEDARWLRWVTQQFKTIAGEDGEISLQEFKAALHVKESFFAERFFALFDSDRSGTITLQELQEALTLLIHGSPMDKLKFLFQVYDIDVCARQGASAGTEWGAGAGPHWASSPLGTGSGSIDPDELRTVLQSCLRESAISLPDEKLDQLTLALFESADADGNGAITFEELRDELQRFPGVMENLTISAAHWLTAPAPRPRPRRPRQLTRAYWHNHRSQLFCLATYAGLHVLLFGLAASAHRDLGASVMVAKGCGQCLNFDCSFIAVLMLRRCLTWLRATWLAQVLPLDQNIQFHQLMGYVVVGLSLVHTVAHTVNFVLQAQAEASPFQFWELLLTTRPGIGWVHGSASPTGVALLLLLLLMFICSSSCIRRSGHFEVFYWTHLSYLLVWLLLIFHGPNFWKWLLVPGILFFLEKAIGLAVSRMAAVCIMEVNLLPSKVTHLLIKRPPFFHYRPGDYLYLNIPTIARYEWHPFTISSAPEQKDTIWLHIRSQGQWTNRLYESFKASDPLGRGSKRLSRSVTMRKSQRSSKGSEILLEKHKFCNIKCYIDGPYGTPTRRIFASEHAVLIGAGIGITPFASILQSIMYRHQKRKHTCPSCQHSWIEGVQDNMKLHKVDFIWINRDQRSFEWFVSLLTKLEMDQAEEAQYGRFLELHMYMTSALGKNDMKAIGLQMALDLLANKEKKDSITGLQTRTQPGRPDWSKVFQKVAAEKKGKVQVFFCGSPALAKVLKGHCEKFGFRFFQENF

In the case of `O=C(c1ccccc1)N1Cc2ccccc2C[C@@]2(COC(c3ccc(OCCCO)cc3)=N2)C1=O`, the z-score in [1] is -0.298 (inactive); in test [3], 15.2 (active); in test [4], 1.26 (inactive); in test [5], 4.66 (inactive); in [6], 0.498 (inactive); in test [7], -0.107. Further, the figures for the z-score in [8], in test [9] and in test [10] were 0.137 (inactive), -0.302 (inactive) and -0.983, respectively. The compound also had a composite z-score in test [2] of 0.39.

For `CN1C(=O)C2C=CC(C(O)C#Cc3ccccc3)N(N3CCCCC3)C2C1=O` (stereo not given), the z-score in [1] was -0.381 (inactive); in test [3], 1.24 (inactive); in [4], 1.09 (inactive); in [5], 0.83 (inactive); in test [6], 1.17 (inactive); in [7] it was -0.726. For the same compound, the z-score is -0.23 (inactive) in [8], 0.191 (inactive) in [9] and -0.26 in [10]. In test [2], this compound registered a composite z-score of 0.807.

With `O=C(CS)NCCCCCCNC(=O)[C@@H]1C[C@@H]2C(=O)N[C@@H](Cc3ccccc3)C(=O)N2[C@@H]1c1cccc(OCCO)c1`, the z-score in test [1] was -0.92 (inactive); in [3], 4.39 (inactive); in test [4], 0.198 (inactive); in test [5], 0.839 (inactive); in [6] it was 0.0799 (inactive); in [7], -0.775. Further, the z-score was 1.75 (inactive) in test [8], 0.728 (inactive) in [9] and -0.131 in test [10]. The same compound displayed a composite z-score in [2] of -0.073.

For the compound `CCOC(=O)C[C@H]1[C@H](OC(=O)c2cc3ccccc3oc2=O)[C@@H](NC(=O)c2ccccc2)c2cc(OCCCO)ccc2N1C(=O)c1ccc2ccccc2n1`, the z-score in test [1] is 0.0582 (inactive); in test [3] it was 10.4 (active); in test [4] it was 1.33 (inactive); in [5], 1.17 (inactive); in test [6], 0.599 (inactive); in test [7], -0.253. Moreover, the z-score is 0.543 (inactive) in test [8], 0.43 (inactive) in test [9] and 1.44 in test [10]. Further, the composite z-score in test [2] is -0.0969.

Consider `C=CCN1C(=O)[C@@]2(CC=C)N=C(c3ccc(OCCCO)cc3)O[C@H]2c2ccccc21`, for which the z-score in test [1] was 1.92 (inactive); in test [3], 34.5 (active); in test [4], 30.9 (active); in test [5] it was 3.11 (inactive); in [6], 9.88 (active); in test [7], 1.63. Moreover, the z-score in test [8] is -2.21 (inactive); in test [9], 0.796 (inactive); in test [10], -0.809. Besides, the composite z-score in test [2] turned out to be 0.547.

In the case of `O=C(NCCN1CCOCC1)[C@@H]1c2ccccc2C(=O)N(C2CCCCC2)[C@H]1c1ccc(CO)cc1`, the z-score in [1] is -0.306 (inactive); in [3], 3.9 (inactive); in [4] it was 1.22 (inactive); in test [5], 1 (inactive); in test [6], 0.403 (inactive); in test [7], 0.227. Also, the z-score is 0.822 (inactive) in test [8], 1.3 (inactive) in test [9] and 0.579 in test [10]. The same compound displayed a composite z-score in test [2] of -0.007.

As for `CCOC(=O)C[C@H]1[C@H](OC(=O)c2ccc(-c3ccccc3)cc2)[C@@H](NC(=O)Cc2ccc(OC)cc2)c2cc(OCCCO)ccc2N1C(=O)c1ccccc1`, the z-score in test [1] is -0.539 (inactive); in test [3] it was 1.84 (inactive); in [4], -0.259 (inactive); in [5], 0.438 (inactive); in [6], 0.285 (inactive); in test [7], 1.3. The values for the z-score in [8], in [9] and in test [10] were -1.43 (inactive), -1.72 (inactive) and -0.795, respectively. The composite z-score in test [2] amounted to 0.206.

For the compound `COC(=O)[C@H](Cc1ccccc1)N1CC2=C[C@@H](C3CC3)n3c(=O)n(C)c(=O)n3[C@H]2[C@@H]1[C@@H](O)Cc1ccccc1`, the z-score in test [1] is -1.32 (inactive); in test [3], 11.5 (active); in test [4] it was 2.35 (inactive); in test [5] it was 0.645 (inactive); in [6], 1.58 (inactive); in [7], 0.144. The z-score in test [8] was -0.813 (inactive); in test [9], -0.218 (inactive); in test [10], -1.71. The compound further yielded a composite z-score in [2] of 0.355.

Take `O=C1C[C@@](C(=O)NCCN2CCOCC2)(c2ccc([N+](=O)[O-])cc2)[C@@H](c2ccc(CO)cc2I)N1CC12CC3CC(CC(C3)C1)C2`: the z-score is -0.942 (inactive) in test [1]; 18.9 (active) in [3]; 10.2 (active) in test [4]; 0.797 (inactive) in test [5]; 1.28 (inactive) in test [6]; 0.238 in test [7]. In addition, the z-score was -8.18 (active) in test [8], -1.75 (inactive) in test [9] and 1.58 in test [10]. In test [2], this compound came in with a composite z-score of 0.344.

With `C#C[C@H](O[Si](C#Cc1ccc(Oc2ccccc2)cc1)(C(C)C)C(C)C)c1ccccc1`, the z-score in [1] was -0.425 (inactive); in test [3], 0.353 (inactive); in test [4] it was 0.787 (inactive); in test [5] it was -2.03 (inactive); in [6] it was -0.206 (inactive); in [7], -0.305. The results for the z-score in test [8], in [9] and in test [10] were -1.03 (inactive), -2.59 (inactive) and -3.04, respectively. This compound returned a composite z-score in test [2] of -0.104.

As to `O=C1C2C=CC(C(O)c3cccc4ccccc34)N(Nc3ccccc3F)C2C(=O)N1c1ccccc1` (stereo not given), the z-score in test [1] was -0.875 (inactive); in test [3] it was 3.49 (inactive); in [4], 1.34 (inactive); in test [5] it was -0.481 (inactive); in test [6], 1.05 (inactive); in test [7] it was -0.607. Besides, the z-score in [8] is -0.26 (inactive); in test [9] it was -2.65 (inactive); in test [10] it was -1.21. In test [2], this compound returned a composite z-score of 0.419.

With `C=CC[C@]1(C(=O)NCc2ccccc2)N=C(c2ccc(OCCCO)cc2)O[C@H]1c1ccccc1N=[N+]=[N-]`, the z-score was 0.0858 (inactive) in test [1]; 31.8 (active) in test [3]; 27.1 (active) in [4]; 3.46 (inactive) in [5]; 6.96 (inactive) in test [6]; 0.0617 in test [7]. For the same compound, the z-score was -1.8 (inactive) in [8], 0.721 (inactive) in test [9] and -0.0713 in [10]. Also, the composite z-score in test [2] was 0.222.

The record behind these values is PubChem BioAssay.
